In test [1] the target is Aryl hydrocarbon receptor (Homo sapiens) (UniProt P35869). Briefly: qHTS assay to identify small molecule that activate the aryl hydrocarbon receptor (AhR) signaling pathway (AID 743085).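 For activation: HG2L7.5c1 human HepG2 liver cells with stably integrated DRE-driven firefly reporter; series mostly up to about 70 µM.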 Note: nearly all actives have a fitted effect of over 15% in size. Note: potency is the fitted concentration of half-maximal effect. Put shortly:
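HepG2 cells (HG2L7.5c1) stably carrying a firefly luciferase reporter driven by 20 dioxin responsive elements were exposed to compound for 24 h at 37C after a 5 h settling period; luminescence rise (ONE-Glo) indicated activation.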
(In general: In qHTS, concentration-response curves come from the screen itself.)

Test [2] has as its target Peroxisome proliferator-activated receptor gamma (Homo sapiens) (UniProt P37231). Briefly: qHTS assay to identify small molecule agonists of the peroxisome proliferator-activated receptor gamma (PPARg) signaling pathway (AID 743094; active = well fitted activation curve with a large enough effect in the signal ratio in the repeat runs, not every such curve was filed as active; the % refers to the signal ratio). Put shortly:
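Beta-lactamase FRET fluorescence was the read-out after a 1 h room-temperature substrate step, following 17 h compound treatment at 37C of HEK293H cells expressing a UAS-driven bla reporter responsive to PPARg.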

The target is the same in test [3]. Briefly: qHTS assay to identify small molecule antagonists of the peroxisome proliferator-activated receptor gamma (PPARg) signaling pathway (AID 743191; calls by dose curve; note: series mostly up to about 63 µM; nearly all actives have a fitted effect of over 30% in size). The essentials: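 GeneBLAzer PPARg UAS-bla HEK293H cells carrying a UAS-driven beta-lactamase reporter were plated at 3000 cells/well, preincubated 5 h at 37C, then given compound for 17 h at 37C; LiveBLAzer B/G FRET substrate was read after 1 h at room temperature.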

A short description of test [4]: qHTS assay to identify small molecule antagonists of the peroxisome proliferator-activated receptor gamma (PPARg) signaling pathway - cell viability counter screen (AID 743194). Note: nearly all actives have a fitted effect of over 55% in size. Particulars: Potency: co-treated with 50 nM rosiglitazone. The essentials: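 PPARg-UAS-bla HEK293H cells were plated, rested 5 h at 37 C, then treated with compounds plus rosiglitazone (50 nM final) for 17 h at 37 C; viability was then read by CellTiter-Glo luminescence after 30 min at room temperature.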

Test [5] in a line: qHTS assay for small molecule agonists of the antioxidant response element (ARE) signaling pathway - cell viability counter screen (AID 743203; calls by dose curve; note: nearly all actives have a fitted effect of over 55% in size). Put shortly: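 HepG2 cells carrying ARE-driven beta-lactamase; 2,000 cells/well; 5 hrs plating; compound pinned from DMSO; 16 hrs 37C/5% CO2; CellTiter-Glo added; 30 min RT; luminescence.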
Test [6] can be described thus: qHTS assay for small molecule activators of the heat shock response signaling pathway - cell viability counter screen (AID 743209). Note: nearly all actives have a fitted effect of over 50% in size. Put shortly: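 Luminescence from CellTiter-Glo, added after the beta-lactamase FRET read, gave the viability signal. Cells were HSE-bla HeLa treated with DMSO-dissolved compounds for 5 h at 37 C following overnight plating.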
Test [7] is described as follows: qHTS assay for small molecule activators of the heat shock response signaling pathway (AID 743210; active = well fitted activation curve with a large enough effect in the signal ratio in the repeat runs, with a control signal flat, not every such curve was filed as active; the % refers to the signal ratio;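 note: HeLa cells with beta-lactamase reporter driven by heat shock elements; series mostly up to about 63 µM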). The essentials: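 Reporter gene assay: HeLa cells stably bearing an HSE-bla construct, compound treatment 5 h at 37 C, LiveBLAzer substrate 2.5 h at RT, fluorescence intensity.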
The nature of test [8]: qHTS assay to identify small molecule agonists of the peroxisome proliferator-activated receptor delta (PPARd) signaling pathway - cell viability counter screen (AID 743211). Note: nearly all actives have a fitted effect of over 55% in size. The essentials: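 PPARd-bla HEK293H cells (UAS-beta-lactamase reporter) were treated with compounds for 17 h at 37 C. Viability was then read in the same wells by CellTiter-Glo luminescence after 30 min at room temperature.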

A short description of test [9]: qHTS assay to identify small molecule antagonists of the peroxisome proliferator-activated receptor delta (PPARd) signaling pathway - cell viability counter screen (AID 743213). Note: nearly all actives have a fitted effect of over 50% in size. Put shortly:
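In this counter screen, HEK293H cells carrying a UAS-beta-lactamase reporter are co-treated with test compounds and 300 nM L165041 (final) for 17 h at 37 C; cell viability is quantified by CellTiter-Glo luminescence.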

A short description of test [10]: qHTS assay to identify small molecule agonists of the farnesoid-X-receptor (FXR) signaling pathway - cell viability counter screen (AID 743218). Note: nearly all actives have a fitted effect of over 45% in size. Put shortly: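 HEK 293T FXR-bla cells; 5 h pre-incubation, 16 h compound exposure at 37 C; LiveBLAzer substrate 2 h RT, then CellTiter-Glo 30 min RT, luminescence.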
A short description of test [11]: qHTS assay to identify small molecule antagonists of the farnesoid-X-receptor (FXR) signaling pathway - cell viability counter screen (AID 743221; active = well fitted cell-killing curve with a large enough effect in the repeat runs, not every such curve was filed as active; note: nearly all actives have a fitted effect of over 50% in size). The essentials:
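FXR-UAS-bla HEK 293T cells were treated with test compounds plus chenodeoxycholic acid (50 uM final) for 16 h at 37 C. Cell viability in the same wells was then read as CellTiter-Glo luminescence after 30 min at room temperature.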

In test [12] the target is Vitamin D3 receptor (Homo sapiens) (UniProt P11473). Nature of the test: qHTS assay to identify small molecule agonists of the vitamin D receptor (VDR) signaling pathway (AID 743222; calls by dose curve). Put shortly:
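VDR-bla cells, 2,000/well; 4 h preincubation 37C; cpd (DMSO) 16 h; LiveBLAzer B/G substrate 2 h RT; fluorescence intensity read.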

Test [13] shares this target. Briefly: qHTS assay to identify small molecule antagonists of the vitamin D receptor (VDR) signaling pathway (AID 743223; active = well fitted inhibition curve with a large enough effect in the signal ratio in the repeat runs, not every such curve was filed as active; the % refers to the signal ratio). The essentials: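 VDR-bla cells were plated, incubated 4 h at 37C, then given compound and 1alpha,25-dihydroxyvitamin D3 (3 nM final). After 16 h at 37C, LiveBLAzer B/G FRET substrate was added for 2 h at room temperature and fluorescence read.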

Test [14] can be described thus: qHTS assay to identify small molecule agonists of the vitamin D receptor (VDR) signaling pathway - cell viability counter screen (AID 743224). Note: series mostly up to about 63 µM; nearly all actives have a fitted effect of over 50% in size. Put shortly:
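Luminescence from CellTiter-Glo, read after 30 min at room temperature, reports viability of VDR-bla cells treated with compounds for 16 h at 37C in the wells used for the beta-lactamase FRET read.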

Test [15] in a line: qHTS assay to identify small molecule that activate the aryl hydrocarbon receptor (AhR) signaling pathway - cell viability counter screen (AID 743086).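 Note: HepG2 liver cells carrying the AhR DRE luciferase reporter; series mostly up to about 70 µM; nearly all actives have a fitted effect of over 45% in size.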 The essentials:
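HepG2-AhR-luc (HG2L7.5c1) cells, 4000/well, were preincubated 5 h at 37C, exposed to compound in qHTS format for 24 hr at 37C, then given CellTiter-Fluor for 30 min; viability was read as fluorescence in the reporter wells.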

The nature of test [16]: qHTS assay for small molecule agonists of the antioxidant response element (ARE) signaling pathway (AID 743202; active = well fitted activation curve with a large enough effect in the signal ratio in the repeat runs, not every such curve was filed as active; the % refers to the signal ratio; note: potency is the fitted concentration of half-maximal effect). Put shortly: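 Compounds delivered in DMSO to ARE-bla HepG2 cells (2,000 cells/well, pre-incubated 5 h) and left 16 h at 37 C. LiveBLAzer B/G FRET substrate then added for 2 h at RT before fluorescence reading.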
Test [17] addresses Peroxisome proliferator-activated receptor delta (Homo sapiens) (UniProt Q03181). Nature of the test: qHTS assay to identify small molecule agonists of the peroxisome proliferator-activated receptor delta (PPARd) signaling pathway (AID 743212; calls by dose curve). The essentials:
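A PPARd-bla HEK293H line with beta-lactamase under an Upstream Activator Sequence is treated with compounds at 37 C. Substrate loading for 2 h at room temperature precedes the fluorescence measurement.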

Test [18] shares this target. Briefly: qHTS assay to identify small molecule antagonists of the peroxisome proliferator-activated receptor delta (PPARd) signaling pathway (AID 743215; active = well fitted inhibition curve with a large enough effect in the signal ratio in the repeat runs, not every such curve was filed as active; the % refers to the signal ratio;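 note: cells stimulated with agonist L165041 at 300 nM final during compound exposure; series mostly up to about 62 µM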). The essentials: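 Read-out is beta-lactamase FRET fluorescence, measured 2 h after substrate addition at room temperature. Beforehand, UAS-bla HEK293H cells carrying the PPARd reporter were exposed to compounds with L165041 at 300 nM final for 17 h at 37 C.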

Test [19] has as its target Bile acid receptor (Homo sapiens) (UniProt Q96RI1). Nature of the test: qHTS assay to identify small molecule antagonists of the farnesoid-X-receptor (FXR) signaling pathway (AID 743217; active = well fitted inhibition curve with a large enough effect in the signal ratio in the repeat runs, not every such curve was filed as active; the % refers to the signal ratio). Put shortly:
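HEK 293T FXR-UAS-bla, 5000 cells/well; compound + CDCA 50 uM final; 16 h, 37 °C; B/G FRET substrate 2 h RT; fluorescence.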

Test [20] has the same target. Briefly: qHTS assay to identify small molecule agonists of the farnesoid-X-receptor (FXR) signaling pathway (AID 743220; active = well fitted activation curve with a large enough effect in the signal ratio in the repeat runs, not every such curve was filed as active; the % refers to the signal ratio). The essentials: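 Beta-lactamase reporter under UAS control in GeneBLAzer FXR HEK 293T cells (5000/well) measured with LiveBLAzer FRET substrate after 2 h at room temperature. Compound exposure lasted 16 h at 37C.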

Results filed as inconclusive are left out. The source made the active and inactive calls. Unless noted, calls come from the whole dose curve; as a rule, active = well fitted curve in the direction sought with a large enough effect in the repeat runs; inconclusive = weak or mixed curves; inactive = no such curve, though single readings can be large; an effect the other way counts as inactive or inconclusive.

8 molecules from PubChem BioAssay (Tox21) can be followed below.

Sequence of Peroxisome proliferator-activated receptor delta (Homo sapiens) (Q03181 whole entry, looked up): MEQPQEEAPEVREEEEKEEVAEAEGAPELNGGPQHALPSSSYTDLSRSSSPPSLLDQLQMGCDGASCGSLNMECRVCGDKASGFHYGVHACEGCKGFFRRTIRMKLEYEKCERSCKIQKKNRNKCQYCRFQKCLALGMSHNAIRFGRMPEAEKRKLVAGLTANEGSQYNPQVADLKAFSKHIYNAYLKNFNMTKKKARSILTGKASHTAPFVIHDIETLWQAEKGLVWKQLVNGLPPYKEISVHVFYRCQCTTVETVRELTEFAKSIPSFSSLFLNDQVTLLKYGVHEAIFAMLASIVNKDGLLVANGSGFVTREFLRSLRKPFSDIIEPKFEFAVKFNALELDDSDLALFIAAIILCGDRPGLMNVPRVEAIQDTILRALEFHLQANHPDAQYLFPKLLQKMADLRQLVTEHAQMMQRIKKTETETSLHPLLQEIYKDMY
Sequence of Aryl hydrocarbon receptor (Homo sapiens) (P35869 whole entry, looked up): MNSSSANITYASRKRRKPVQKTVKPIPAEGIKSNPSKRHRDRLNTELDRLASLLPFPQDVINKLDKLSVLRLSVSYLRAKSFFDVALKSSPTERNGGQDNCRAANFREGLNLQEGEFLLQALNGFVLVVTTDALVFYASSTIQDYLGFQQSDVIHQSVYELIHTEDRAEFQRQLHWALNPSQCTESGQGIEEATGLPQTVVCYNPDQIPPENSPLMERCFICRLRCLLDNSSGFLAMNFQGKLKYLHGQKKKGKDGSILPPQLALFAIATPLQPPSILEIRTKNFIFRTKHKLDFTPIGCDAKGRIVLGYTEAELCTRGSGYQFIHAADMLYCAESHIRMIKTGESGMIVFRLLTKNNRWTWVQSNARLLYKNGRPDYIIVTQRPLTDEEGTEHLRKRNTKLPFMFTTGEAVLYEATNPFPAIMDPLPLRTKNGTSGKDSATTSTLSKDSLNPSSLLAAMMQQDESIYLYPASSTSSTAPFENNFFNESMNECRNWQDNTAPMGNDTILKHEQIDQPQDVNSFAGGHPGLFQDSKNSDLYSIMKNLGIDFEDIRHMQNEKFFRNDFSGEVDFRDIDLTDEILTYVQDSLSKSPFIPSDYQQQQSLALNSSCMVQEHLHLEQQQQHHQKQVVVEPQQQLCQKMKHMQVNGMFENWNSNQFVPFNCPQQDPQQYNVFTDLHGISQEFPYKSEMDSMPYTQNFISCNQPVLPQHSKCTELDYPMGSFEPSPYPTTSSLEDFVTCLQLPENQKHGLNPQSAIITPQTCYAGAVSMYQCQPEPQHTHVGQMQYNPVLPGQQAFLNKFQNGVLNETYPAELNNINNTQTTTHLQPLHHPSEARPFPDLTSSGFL
Sequence of Peroxisome proliferator-activated receptor gamma (Homo sapiens) (P37231 whole entry, looked up): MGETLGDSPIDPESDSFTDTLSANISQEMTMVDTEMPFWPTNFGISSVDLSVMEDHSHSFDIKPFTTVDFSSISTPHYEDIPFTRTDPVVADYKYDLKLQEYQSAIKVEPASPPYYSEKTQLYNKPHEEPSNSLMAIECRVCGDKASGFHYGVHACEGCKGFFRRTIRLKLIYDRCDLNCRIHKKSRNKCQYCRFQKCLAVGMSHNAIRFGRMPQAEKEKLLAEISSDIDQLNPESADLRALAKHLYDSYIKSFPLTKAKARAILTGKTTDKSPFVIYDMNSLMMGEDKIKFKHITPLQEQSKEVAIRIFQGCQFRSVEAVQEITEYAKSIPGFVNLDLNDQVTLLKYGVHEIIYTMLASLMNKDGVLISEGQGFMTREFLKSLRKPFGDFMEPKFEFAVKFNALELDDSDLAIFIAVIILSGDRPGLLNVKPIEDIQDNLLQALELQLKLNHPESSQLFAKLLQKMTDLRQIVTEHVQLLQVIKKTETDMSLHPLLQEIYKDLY
Sequence of Bile acid receptor (Homo sapiens) (Q96RI1 whole entry, looked up): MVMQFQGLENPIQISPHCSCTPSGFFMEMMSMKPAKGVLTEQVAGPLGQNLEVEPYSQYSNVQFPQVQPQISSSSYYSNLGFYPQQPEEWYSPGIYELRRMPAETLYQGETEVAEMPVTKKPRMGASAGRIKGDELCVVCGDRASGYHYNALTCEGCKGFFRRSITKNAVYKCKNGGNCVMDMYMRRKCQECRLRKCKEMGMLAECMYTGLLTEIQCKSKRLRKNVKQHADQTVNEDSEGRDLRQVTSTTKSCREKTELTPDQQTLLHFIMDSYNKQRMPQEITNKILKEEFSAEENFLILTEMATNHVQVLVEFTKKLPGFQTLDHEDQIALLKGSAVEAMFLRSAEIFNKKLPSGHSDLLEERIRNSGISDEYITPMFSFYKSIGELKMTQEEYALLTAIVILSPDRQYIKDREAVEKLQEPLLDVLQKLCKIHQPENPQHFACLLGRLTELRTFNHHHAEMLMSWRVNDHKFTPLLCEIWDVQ
Sequence of Vitamin D3 receptor (Homo sapiens) (P11473 whole entry, looked up): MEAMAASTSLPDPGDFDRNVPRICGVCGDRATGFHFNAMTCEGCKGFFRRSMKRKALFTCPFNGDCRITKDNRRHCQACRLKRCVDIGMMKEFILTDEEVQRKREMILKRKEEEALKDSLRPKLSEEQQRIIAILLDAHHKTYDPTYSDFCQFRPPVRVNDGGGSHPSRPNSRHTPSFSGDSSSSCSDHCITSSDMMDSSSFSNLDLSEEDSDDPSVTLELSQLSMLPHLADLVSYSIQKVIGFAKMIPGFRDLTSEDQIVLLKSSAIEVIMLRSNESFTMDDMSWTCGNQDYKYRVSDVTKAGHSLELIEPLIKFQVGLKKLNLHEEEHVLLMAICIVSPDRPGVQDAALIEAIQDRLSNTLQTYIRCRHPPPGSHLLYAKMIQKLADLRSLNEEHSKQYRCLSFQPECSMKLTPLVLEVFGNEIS

Turning to `ClC(Cl)(Cl)C(Cl)(Cl)Cl`, the Potency result in test [1], in test [3], in [4], in [5], in [6] and in test [8] was “inactive” throughout. Also, the Potency entry in test [10] and in [14] was “inactive” throughout. Also, the molecule was classed as inactive in test [2], in test [7], in [9], in [11], in [12] and in test [13].

Regarding `O=C(O)C(Br)CBr` (stereo unspecified), the Potency result in test [1], in test [5], in [6], in test [8], in [10] and in test [14] was “inactive” each time. Further, the outcome in [15], in test [7], in test [9] and in [11] was inactive. Further, in test [16], the Potency was 27.8 µM (active).

Turning to `Cc1cc(C)nc(Nc2ccccc2)n1`, the Potency in test [1] was 48.6 µM (active). Moreover, the molecule was classed as inactive in [2], in test [17], in test [11], in test [12] and in test [13]. For the same molecule, the Potency result in test [3], in test [4], in [5], in test [6], in [8] and in [10] was “inactive” in each case. Further, in [14], the Potency result was “inactive”.

For the molecule `CCCCP(CCCC)CCCC`, the Potency result in test [1], in test [4], in test [16], in [6], in test [19] and in [10] was “inactive” each time. Besides, the Potency entry in [14] is “inactive”. For the same molecule, the molecule was classed as inactive in test [15], in test [7], in [17], in test [9], in test [18] and in [11]. Besides, the outcome in [12] and in test [13] was inactive.

With `O=C1OC(=O)C2C1C1(Cl)C(Cl)=C(Cl)C2(Cl)C1(Cl)Cl` (stereo unspecified), the Potency entry in [1], in [3], in test [16], in [5], in test [6] and in test [8] was “inactive” each time. Moreover, the Potency result in test [19], in test [10] and in [14] was “inactive” throughout. Moreover, the call in [2], in test [7], in test [17], in test [9], in [18] and in test [20] was inactive. In addition, the call in [11] and in test [12] was inactive.

With `[As]#[In]`, the Potency entry in test [1], in [4], in test [5], in test [6], in [8] and in [10] was “inactive” in each case. Also, the Potency result in test [14] is “inactive”. The call in test [15], in [7], in test [9] and in [11] was inactive.

Take `CN(N=O)C(N)=O`: the Potency result in test [1], in [3], in test [16], in test [5], in test [6] and in test [8] was “inactive” throughout. Besides, the Potency result in [19], in test [10] and in test [14] was “inactive” in each case. Moreover, the result in test [2], in test [9], in test [20], in [11] and in test [13] was inactive.

With `CCS(=O)(=O)CCSP(=O)(OC)OC`, the Potency result in test [1], in test [5], in [6], in test [10] and in [14] was “inactive” throughout. Moreover, the molecule was classed as inactive in [15], in [7], in [17], in [9], in test [18] and in [11].
